According to PubChem BioAssay AID1159580 (chemical genetic matrix, 2015):
The campaign covered roughly 5,500 compounds. About 2,000 (36%) were called active. Another 18% or so got no clear call; they are omitted. No stated cut-off is given here; in the data, active means normalized growth mostly below about 0.91 (no sharp cut-off); inconclusive means no clear call, values can overlap the other calls; inactive means mostly above about 0.92. This is one part of the list.

Assay: chemical genetic growth profiling, strain panel (AID 1159580);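 further: tested at 20 µM; growth read once vehicle control cultures reached saturation at 30 °C; 1 = growth at the plate median or of vehicle wells; lower values mean less growth of the strain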
Conditions: growth OD

Measured: normalized growth

O=C(CCCN1CC=C(n2c(=O)[nH]c3ccccc32)CC1)c1ccc(F)cc1
inactive: S. cerevisiae deletion strains, locus YJR075W, strain HOC1, hits give low values 0.98 | S. cerevisiae deletion strains, locus YKL009W, strain mrt4, hits give low values 0.939 | S. cerevisiae deletion strains, locus YKL068W, hits give low values 0.989 | S. cerevisiae deletion strains, locus YKL085W, strain MDH1 (second series), hits give low values 0.994 | S. cerevisiae deletion strains, locus YKL085W, strain MDH1, hits give low values 0.994 | S. cerevisiae deletion strains, locus YKL160W, strain elf1, hits give low values 0.977 | S. cerevisiae deletion strains, locus YKL190W, strain CNB1, hits give low values 0.99 | S. cerevisiae deletion strains, locus YKR001C, strain vps1, hits give low values 0.981 | S. cerevisiae deletion strains, locus YKR026C, strain gcn3, hits give low values 0.948 | S. cerevisiae deletion strains, locus YKR091W, strain srl3, hits give low values 0.967 | S. cerevisiae deletion strains, locus YLL001W, strain dnm1, hits give low values 0.957 | S. cerevisiae deletion strains, locus YLL026W, hits give low values 0.968 | S. cerevisiae deletion strains, locus YLL041C, strain sdh2, hits give low values 0.988 | S. cerevisiae deletion strains, locus YLR027C, strain aat2, hits give low values 0.979 | S. cerevisiae deletion strains, locus YLR039C, strain RIC1, hits give low values 0.969 | S. cerevisiae deletion strains, locus YLR058C, strain SHM2, hits give low values 0.967 | S. cerevisiae deletion strains, locus YLR102C, strain apc9, hits give low values 0.989 | S. cerevisiae deletion strains, locus YLR113W, strain HOG1, hits give low values 0.971 | S. cerevisiae deletion strains, locus YLR221C, strain rsa3, hits give low values 0.976 | S. cerevisiae deletion strains, locus YLR258W, strain gsy2, hits give low values 0.987 | S. cerevisiae deletion strains, locus YLR262C, strain YPT6 (second series), hits give low values 0.954 | S. cerevisiae deletion strains, locus YLR262C, strain YPT6, hits give low values 0.942 | S. cerevisiae deletion strains, locus YLR268W, strain sec22, hits give low values 1.05 | S. cerevisiae deletion strains, locus YLR320W, strain mms22, hits give low values 0.986 | S. cerevisiae deletion strains, locus YLR330W, strain CHS5, hits give low values 0.986 | S. cerevisiae deletion strains, locus YLR342W, strain FKS1 (second series), hits give low values 0.944 | S. cerevisiae deletion strains, locus YLR342W, strain FKS1, hits give low values 0.974 | S. cerevisiae deletion strains, locus YLR357W, strain rsc2, hits give low values 0.951 | S. cerevisiae deletion strains, locus YLR370C, strain arc18, hits give low values 0.972 | S. cerevisiae deletion strains, locus YLR371W, strain rom2, hits give low values 0.949 | S. cerevisiae deletion strains, locus YLR384C, strain iki3, hits give low values 0.961 | S. cerevisiae deletion strains, locus YLR418C, strain cdc73, hits give low values 0.968 | S. cerevisiae deletion strains, locus YML016C, strain PPZ1, hits give low values 0.987 | S. cerevisiae deletion strains, locus YML032C, strain rad52, hits give low values 0.993 | S. cerevisiae deletion strains, locus YML120C, strain ndi1, hits give low values 1 | S. cerevisiae deletion strains, locus YML124C, strain tub3, hits give low values 0.975 | S. cerevisiae deletion strains, locus YMR058W, strain fet3, hits give low values 0.99 | S. cerevisiae deletion strains, locus YMR078C, strain ctf18, hits give low values 0.979 | S. cerevisiae deletion strains, locus YMR125W, strain sto1, hits give low values 0.944 | S. cerevisiae deletion strains, locus YMR129W, hits give low values 0.987 | S. cerevisiae deletion strains, locus YMR205C, strain PFK2, hits give low values 0.951 | S. cerevisiae deletion strains, locus YMR223W, strain ubp8, hits give low values 0.955 | S. cerevisiae deletion strains, locus YMR231W, strain pep5, hits give low values 0.979 | S. cerevisiae deletion strains, locus YMR263W, strain SAP30, hits give low values 0.987 | S. cerevisiae deletion strains, locus YMR307W, strain GAS1, hits give low values 0.974 | S. cerevisiae deletion strains, locus YNL067W, strain RPL9B, hits give low values 0.999 | S. cerevisiae deletion strains, locus YNL071W, strain lat1, hits give low values 0.982 | S. cerevisiae deletion strains, locus YNL128W, strain TEP1, hits give low values 0.98 | S. cerevisiae deletion strains, locus YNL153C, strain GIM3, hits give low values 0.985 | S. cerevisiae deletion strains, locus YNL183C, strain NPR1, hits give low values 0.925 | S. cerevisiae deletion strains, locus YNL209W, strain ssb2, hits give low values 0.975 | S. cerevisiae deletion strains, locus YNL233W, strain BNI4, hits give low values 0.992 | S. cerevisiae deletion strains, locus YNL248C, strain rpa49, hits give low values 0.981 | S. cerevisiae deletion strains, locus YNL250W, strain rad50, hits give low values 0.971 | S. cerevisiae deletion strains, locus YNL271C, strain bni1, hits give low values 0.995 | S. cerevisiae deletion strains, locus YNL298W, strain CLA4, hits give low values 0.982 | S. cerevisiae deletion strains, locus YNL307C, strain MCK1, hits give low values 0.968 | S. cerevisiae deletion strains, locus YNL322C, strain KRE1 (second series), hits give low values 0.984 | S. cerevisiae deletion strains, locus YNL322C, strain KRE1, hits give low values 0.987 | S. cerevisiae deletion strains, locus YNR049C, strain mso1, hits give low values 0.972 | S. cerevisiae deletion strains, locus YNR052C, strain pop2, hits give low values 0.992 | S. cerevisiae deletion strains, locus YOL006C, strain TOP1, hits give low values 0.996 | S. cerevisiae deletion strains, locus YOL012C, strain htz1 0.899 | S. cerevisiae deletion strains, locus YOL147C, strain pex11, hits give low values 0.991 | S. cerevisiae deletion strains, locus YOR001W, strain rrp6, hits give low values 0.955 | S. cerevisiae deletion strains, locus YOR061W, strain CKA2, hits give low values 0.97 | S. cerevisiae deletion strains, locus YOR070C, strain gyp1, hits give low values 0.99 | S. cerevisiae deletion strains, locus YOR080W, strain dia2, hits give low values 0.963 | S. cerevisiae deletion strains, locus YOR083W, strain WHI5, hits give low values 0.978 | S. cerevisiae deletion strains, locus YOR106W, strain vam3, hits give low values 0.933 | S. cerevisiae deletion strains, locus YOR136W, strain idh2, hits give low values 0.983 | S. cerevisiae deletion strains, locus YOR144C, strain elg1, hits give low values 0.988 | S. cerevisiae deletion strains, locus YOR184W, strain ser1, hits give low values 0.967 | S. cerevisiae deletion strains, locus YOR231W, strain MKK1, hits give low values 0.992 | S. cerevisiae deletion strains, locus YOR265W, strain rbl2, hits give low values 0.981 | S. cerevisiae deletion strains, locus YOR270C, strain vph1, hits give low values 0.956 | S. cerevisiae deletion strains, locus YOR290C, strain snf2, hits give low values 0.98 | S. cerevisiae deletion strains, locus YOR316C, strain cot1, hits give low values 0.98 | S. cerevisiae deletion strains, locus YPL051W, strain arl3, hits give low values 0.98 | S. cerevisiae deletion strains, locus YPL055C, strain LGE1, hits give low values 0.955 | S. cerevisiae deletion strains, locus YPL078C, strain atp4, hits give low values 0.949 | S. cerevisiae deletion strains, locus YPL106C, strain sse1, hits give low values 0.967 | S. cerevisiae deletion strains, locus YPL240C, strain hsp82, hits give low values 0.979 | S. cerevisiae deletion strains, locus YPL241C, strain CIN2, hits give low values 0.992 | S. cerevisiae deletion strains, locus YPL256C, strain CLN2, hits give low values 0.991 | S. cerevisiae deletion strains, locus YPR119W, strain clb2, hits give low values 0.989 | S. cerevisiae deletion strains, locus YPR141C, strain kar3, hits give low values 0.973 | S. cerevisiae deletion strains, locus YPR163C, strain tif3, hits give low values 0.989 | S. cerevisiae deletion strains, locus YPR167C, strain met16, hits give low values 0.991 | S. cerevisiae deletion strains, strain wtn01, hits give low values 0.991 | S. cerevisiae strains, strain wild type, hits give low values 0.979
